# Assay results reported in PubChem BioAssay (NCATS).
# Records with an inconclusive call do not appear. A call without a number means that no potency is given here. Calls of active or inactive are those of the source. The call rests on the fitted dose curve; in most records, active means well fitted curve in the direction sought with a large enough effect; inconclusive means small, poorly fitted or top-dose-only effect, or another doubt; inactive means no such curve, though single readings can be large; an effect the other way counts as inactive or inconclusive.
# How the values were obtained:
# [1] = qHTS of pediatric cancer cell lines to identify multiple opportunities for drug repurposing: Primary screen for RD cells (AID 1347104); further: nearly all actives have a fitted effect of over 55% in size; further: potency means the concentration at half of the fitted maximal effect
# Method in brief: (§1)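 Phenotypic viability qHTS, 48 h compound exposure, CellTiter-Glo luminescence read-out; multi-concentration dosing so that potency and efficacy derive directly from the primary screen's curves.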
# [2] = qHTS of pediatric cancer cell lines to identify multiple opportunities for drug repurposing: Primary screen for MG 63 (6-TG R) cells (AID 1347105); further: nearly all actives have a fitted effect of over 50% in size; further: potency means the concentration at half of the fitted maximal effect
# Method in brief: as §1
# [3] = qHTS of pediatric cancer cell lines to identify multiple opportunities for drug repurposing: Primary screen for control Hh wild type fibroblast cells (AID 1347106);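 further: series mostly up to about 46 µM; a drop in luminescence marks cytotoxicity and a rise apparent proliferation; nearly all actives have a fitted effect of over 55% in size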
# Method in brief: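 Cells (500-1,000/well) in growth media were settled 5 h at 37 degrees C, then given compounds for 48 h. Viability was read as CellTiter-Glo luminescence. Primary runs used MIPE at 11 points (0.78 nM-46 µM) and NPC at 8 points (0.59 nM-46 µM); follow-ups used 11 points.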
# [4] = qHTS of pediatric cancer cell lines to identify multiple opportunities for drug repurposing: Primary screen for Rh30 cells (AID 1347107); further: series mostly up to about 46 µM; nearly all actives have a fitted effect of over 75% in size
# Method in brief: (§2)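 Cells (500-1,000/well) rested 5 h, then received compounds for 48 h; metabolically active cells were measured by CellTiter-Glo luminescence. Final concentrations spanned up to 46 µM (MIPE, 11-point) or 0.59 nM-46 µM (NPC, 8-point) in primary screens, 11-point in follow-ups.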
# [5] = qHTS of pediatric cancer cell lines to identify multiple opportunities for drug repurposing: Primary screen for Rh41 cells (AID 1347108);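 further: series mostly up to about 46 µM; luminescence drop marks cytotoxic hits; nearly all actives have a fitted effect of over 70% in size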
# Method in brief: as §1
# [6] = qHTS of pediatric cancer cell lines to identify multiple opportunities for drug repurposing: Confirmatory screen for A673 cells (AID 1347110);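 further: cells exposed to compound for 48 h before the viability read; nearly all actives have a fitted effect of over 65% in size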; further: potency means the concentration at half of the fitted maximal effect
# Method in brief: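 qHTS titration format: primary MIPE 0.78 nM-46 µM (11 pts), NPC 0.59 nM-46 µM; confirmation 11 pts. 48 h, CTG luminescence.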
# [7] = qHTS of pediatric cancer cell lines to identify multiple opportunities for drug repurposing: Confirmatory screen for SK-N-MC cells (AID 1347111);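 further: cells exposed to compound for 48 h before the readout; nearly all actives have a fitted effect of over 70% in size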; further: potency means the concentration at half of the fitted maximal effect
# Method in brief: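 Seed 500-1,000 cells/well; rest 5 h at 37 degrees C. Pin-transfer compounds, 11-point titration. Incubate 48 h. Add CellTiter-Glo, 15 min RT, read luminescence.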
# [8] = qHTS of pediatric cancer cell lines to identify multiple opportunities for drug repurposing: Confirmatory screen for BT-12 cells (AID 1347112); further: nearly all actives have a fitted effect of over 55% in size
# Method in brief: as §2
# [9] = qHTS of pediatric cancer cell lines to identify multiple opportunities for drug repurposing: Confirmatory screen for LAN-5 cells (AID 1347113); further: nearly all actives have a fitted effect of over 65% in size; further: potency means the concentration at half of the fitted maximal effect
# Method in brief: as §2
# [10] = qHTS of pediatric cancer cell lines to identify multiple opportunities for drug repurposing: Confirmatory screen for DAOY cells (AID 1347114); further: nearly all actives have a fitted effect of over 65% in size
# Method in brief: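 Viability measured as metabolically active cells via CellTiter-Glo luminescence following 48 hours of compound exposure, 11-point dilutions in confirmatory testing. 500-1,000 cells/well plated 5 hours before dosing; controls were DMSO and 2.3 µM bortezomib.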
smiles,measurement,setting,value
Nc1nc(-c2ccccc2)c(Br)c(=O)[nH]1,Potency,[1],inactive
same,Potency,[2],inactive
same,Potency,[3],inactive
same,Potency,[4],inactive
same,Potency,[5],inactive
COc1cc(NS(=O)(=O)c2ccc(N)cc2)ncn1,Potency,[1],inactive
same,Potency,[2],inactive
same,Potency,[3],inactive
same,Potency,[4],inactive
same,Potency,[5],inactive
CN(C)CCOC(=O)C(c1ccccc1)C1(O)CCCC1 (stereo not drawn),Potency,[1],inactive
same,Potency,[2],inactive
same,Potency,[3],inactive
same,Potency,[5],inactive
CC(C(=O)O)c1cccc(Oc2ccccc2)c1 (stereo not drawn),Potency,[1],inactive
same,Potency,[2],inactive
same,Potency,[3],inactive
same,Potency,[4],inactive
same,Potency,[5],inactive
NS(=O)(=O)c1cc2c(cc1Cl)NC(CC1CCCC1)NS2(=O)=O (stereo not drawn),Potency,[1],inactive
same,Potency,[2],inactive
same,Potency,[3],inactive
same,Potency,[4],inactive
same,Potency,[5],inactive
Cc1ccc(S(=O)(=O)NC(=O)NC2CCCC2)cc1,Potency,[1],inactive
same,Potency,[2],inactive
same,Potency,[3],inactive
same,Potency,[4],inactive
same,Potency,[5],inactive
CCc1cc(Cl)c(OC)c(C(=O)NC[C@@H]2CCCN2CC)c1O,Potency,[1],inactive
same,Potency,[2],inactive
same,Potency,[3],inactive
same,Potency,[4],inactive
same,Potency,[5],inactive
C[N+]1(CC2COC(c3ccccc3)(C3CCCCC3)O2)CCCCC1 (stereo not drawn),Potency,[1],inactive
same,Potency,[2],inactive
same,Potency,[3],inactive
same,Potency,[4],inactive
same,Potency,[5],inactive
O=C(O)c1ccc(S(=O)(=O)N(Cl)Cl)cc1,Potency,[1],inactive
same,Potency,[2],inactive
same,Potency,[3],inactive
same,Potency,[4],inactive
same,Potency,[5],inactive
COc1ccc(C(=O)c2ccccc2)c(O)c1,Potency,[1],inactive
same,Potency,[2],inactive
same,Potency,[3],inactive
same,Potency,[4],inactive
same,Potency,[5],inactive
same,Potency,[6],inactive
same,Potency,[7],inactive
same,Potency,[8],inactive
same,Potency,[9],inactive
same,Potency,[10],inactive
CCC(CC)(CC(=O)Nc1cccc(/C=C/c2nc(C3CCC3)cs2)c1)C(=O)O,Potency,[1],inactive
same,Potency,[2],inactive
same,Potency,[3],inactive
same,Potency,[4],inactive
same,Potency,[5],inactive
CCN(CC)CCOc1ccccc1C(=O)CCc1ccccc1,Potency,[1],inactive
same,Potency,[2],inactive
same,Potency,[3],inactive
same,Potency,[4],inactive
same,Potency,[5],inactive
CC(=O)NC(=O)c1ccccc1O,Potency,[1],inactive
same,Potency,[2],inactive
same,Potency,[3],inactive
same,Potency,[4],inactive
same,Potency,[5],inactive
C#C[C@]1(O)CC[C@H]2[C@@H]3[C@H](C)CC4=C(CCC(=O)C4)[C@H]3CC[C@@]21C,Potency,[1],inactive
same,Potency,[2],inactive
same,Potency,[3],inactive
same,Potency,[4],inactive
same,Potency,[5],inactive
CCCCNc1ccc(C(=O)OCCOCCOCCOCCOCCOCCOCCOCCOCCOC)cc1,Potency,[1],inactive
same,Potency,[2],inactive
same,Potency,[3],inactive
same,Potency,[4],inactive
same,Potency,[5],inactive
O=C(NC1CCN(CCc2c[nH]c3ccccc23)CC1)c1ccccc1,Potency,[1],inactive
same,Potency,[2],inactive
same,Potency,[3],inactive
same,Potency,[4],inactive
same,Potency,[5],inactive
CCOC(=O)C(C#N)=C(c1ccccc1)c1ccccc1,Potency,[1],inactive
same,Potency,[2],inactive
same,Potency,[3],inactive
same,Potency,[4],inactive
same,Potency,[5],inactive
O=C1C(CCS(=O)c2ccccc2)C(=O)N(c2ccccc2)N1c1ccccc1 (stereo not drawn),Potency,[1],inactive
same,Potency,[2],inactive
same,Potency,[3],inactive
same,Potency,[4],inactive
same,Potency,[5],inactive
COc1cc(C(=O)N2CCCCCCC2)cc(OC)c1OC,Potency,[1],inactive
same,Potency,[2],inactive
same,Potency,[3],inactive
same,Potency,[4],inactive
same,Potency,[5],inactive
Cc1ccccc1OCC(O)CO (stereo not drawn),Potency,[1],inactive
same,Potency,[2],inactive
same,Potency,[3],inactive
same,Potency,[4],inactive
same,Potency,[5],inactive
C=C[C@@]1(C)CC(=O)[C@]2(O)[C@@]3(C)[C@@H](O)CCC(C)(C)[C@@H]3[C@H](O)[C@H](OC(C)=O)[C@@]2(C)O1,Potency,[1],inactive
same,Potency,[2],inactive
same,Potency,[3],inactive
same,Potency,[4],inactive
same,Potency,[5],inactive
same,Potency,[6],inactive
same,Potency,[9],inactive
same,Potency,[10],inactive
Nc1nc(Cl)nc2c1ncn2[C@@H]1O[C@H](CO)[C@@H](O)[C@@H]1F,Potency,[1],inactive
same,Potency,[2],0.841 µM (active)
same,Potency,[3],inactive
same,Potency,[4],inactive
same,Potency,[5],inactive
same,Potency,[6],1.04 µM (active)
same,Potency,[7],0.0928 µM (active)
same,Potency,[9],1.65 µM (active)
CCCCCCCCCCCCCC(=O)OC(C)C,Potency,[1],inactive
same,Potency,[2],inactive
same,Potency,[3],inactive
same,Potency,[4],inactive
same,Potency,[5],inactive
C=C[C@H]1CN2CC[C@H]1C[C@H]2[C@H](O)c1ccnc2ccc(OC)cc12,Potency,[1],inactive
same,Potency,[2],inactive
same,Potency,[3],inactive
same,Potency,[5],inactive
CNCCCCOc1ccccc1Cc1ccccc1,Potency,[1],23.7 µM (active)
same,Potency,[3],inactive
same,Potency,[4],inactive
CN1CCC[C@@H]1CCO[C@](C)(c1ccccc1)c1ccc(Cl)cc1,Potency,[1],26.6 µM (active)
same,Potency,[3],inactive
same,Potency,[4],inactive
O=C(O)CCNC(=O)c1ccccc1,Potency,[1],inactive
same,Potency,[2],inactive
same,Potency,[3],inactive
same,Potency,[5],inactive
C[N+]12CCC(CC1)C(OC(=O)C(O)(c1ccccc1)c1ccccc1)C2 (stereo not drawn),Potency,[1],inactive
same,Potency,[2],inactive
same,Potency,[3],inactive
same,Potency,[5],inactive
Nc1ccc(S(=O)(=O)Nc2cnc3ccccc3n2)cc1,Potency,[1],inactive
same,Potency,[2],inactive
same,Potency,[3],inactive
same,Potency,[5],inactive
CC(=O)N[C@@H](CCC(=O)O)C(=O)O,Potency,[1],inactive
same,Potency,[2],inactive
same,Potency,[3],inactive
same,Potency,[5],inactive
CCCCCCCCCCCCSCCOCCO,Potency,[1],inactive
same,Potency,[2],inactive
same,Potency,[3],inactive
same,Potency,[5],inactive
CCc1nn(CCCN2CCN(c3cccc(Cl)c3)CC2)c(=O)n1CCOc1ccccc1,Potency,[1],inactive
same,Potency,[3],inactive
same,Potency,[4],inactive
